Source: PubChem (National Center for Advancing Translational Sciences (NCATS))
LMNA splice mod = LMNA splicing modulation | HeLa LMNA splicing GFP/RFP minigene ratio, 48 h | hit rate 0.01% among 200,000 | Potency, µM (doses to about 46.1 µM), without a hit: at the top dose ratio change, negative = inhibition, most hits filed as inhibitors | AID 1487; active means well fitted inhibition curve with a large enough effect in the signal ratio, with a control signal flat, not every such curve was filed as active; inconclusive means small, poorly fitted or top-dose-only effect, or effect the other way, or a change in a side signal; the % refers to the signal ratio; further: on the % scale 0 is the no-effect control and ±100 the full control effect
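Read-out is the ratio of GFP to DsRed2 object intensity, acquired by 488 nm laser-scanning cytometry on HeLa lamin A-EGFP minigene reporter cells. Compound incubation 48 hrs at 37 °C in Opti-MEM with 2% FBS; DMSO 0.5% final.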
ALDH1A1 block = ALDH1A1 (human) enzyme inhibition; P00352; Purified ALDH1A1, NADH fluorescence, propionaldehyde substrate; Potency, µM (highest dose often 75.3 µM), inactives show at the highest dose activity, negative = inhibition, usual class: inhibitors; hit rate 7.3% among 220,000; AID 1030;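 further: plate controls were no enzyme wells and a reference inhibitor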
Target sequence (P00352 whole entry, looked up): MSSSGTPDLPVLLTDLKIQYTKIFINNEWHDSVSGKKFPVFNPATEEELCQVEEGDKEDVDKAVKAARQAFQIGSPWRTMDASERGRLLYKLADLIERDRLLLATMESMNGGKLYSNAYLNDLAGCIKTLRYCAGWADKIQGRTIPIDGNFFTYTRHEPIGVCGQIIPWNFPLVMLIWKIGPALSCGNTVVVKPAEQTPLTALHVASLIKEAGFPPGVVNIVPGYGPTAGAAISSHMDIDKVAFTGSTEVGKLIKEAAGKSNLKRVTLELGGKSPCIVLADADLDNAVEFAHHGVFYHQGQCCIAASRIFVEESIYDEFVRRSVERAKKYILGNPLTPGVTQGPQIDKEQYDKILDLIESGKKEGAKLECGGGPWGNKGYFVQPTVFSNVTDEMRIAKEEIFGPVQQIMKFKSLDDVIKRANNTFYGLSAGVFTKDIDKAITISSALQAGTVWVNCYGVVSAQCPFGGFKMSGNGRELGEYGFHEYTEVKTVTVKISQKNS
HPGD inh = blocks human HPGD enzyme activity; hit rate 4.3% among 150,000; P15428; AID 894; purified HPGD, NADH fluorescence kinetic, PGE2 substrate; Potency, µM, inactives show top-dose activity change, negative = inhibition, hits mostly inhibitors; further: on the % scale 0 is the no-effect control and ±100 the full control effect
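NADH formation kinetics: reaction with 30 uM PGE2 and 1 mM NAD+ (final), 20 nM enzyme, Tris-HCl pH 8 with Tween 20, after 15 min compound preincubation at room temperature. Fluorescence change, last versus first of five reads.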
HTT aggregate = reduces HttQ103-GFP aggregates in PC12 cells. PC12 HttQ103-GFP aggregates, Acumen cytometry, 40 h. Potency, µM (highest dose often 46.1 µM), for the others: at the top dose activity change, negative = inhibition, usual class: inhibitors. hit rate 1.1% among 220,000. AID 1688; active means well fitted curve in the direction sought with a large enough effect; inconclusive means small, poorly fitted or top-dose-only effect, or another doubt; inactive means no such curve, though single readings can be large; an effect the other way counts as inactive or inconclusive; further: on the % scale 0 is the no-effect control and ±100 the full control effect; nearly all actives have a fitted effect of over 60% in size
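Huntingtin Q103 exon 1–GFP aggregates in induced PC12 cells (100 nM tebufenozide) were quantified by cytometry from lysates, with compounds dosed in titration.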
HTT ATP protect = protects HTT-Q103 PC12 cells, measured by ATP | PC12 HTT-Q103 induced, cytoprotection, ATP luminescence, 40 h | Potency, µM (highest dose often 56.4 µM), for inactives: cytoprotection (ATP increase), most hits filed as activators | hit rate 0.14% among 230,000 | AID 1471; active means well fitted curve in the direction sought with a large enough effect; inconclusive means small, poorly fitted or top-dose-only effect, or another doubt; inactive means no such curve, though single readings can be large; an effect the other way counts as inactive or inconclusive; further: % of control where 0% means no effect; nearly all actives have a fitted effect of over 45% in size
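Quantitative HTS on tebufenozide-induced (100 nM) PC12 cells expressing HTTQ103 exon 1–GFP; compounds tested as a concentration series; survival measured via cellular ATP.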
Starred values were filed as active, the others as inactive; u = inconclusive; x = no result shown; [ ] = remark or other dose. Sampled rows, rich in hits. Any-hit rate of the full collection: about 8.8%. Unless noted, the call rests on the fitted dose curve; in most records, active means well fitted inhibition curve with a large enough effect (not every such curve was filed as active); inconclusive means small, poorly fitted or top-dose-only effect, or another doubt; inactive means no such curve, though single readings can be large or run the other way. Potency means the concentration at half of the fitted maximal effect.

SMILES	LMNA splice mod	ALDH1A1 block	HPGD inh	HTT aggregate	HTT ATP protect
CCCCCCCC1=CC2=C(Cl)C(=O)C(C)(OC(C)=O)C(=O)C2=CO1 (stereo not given)	x	-1%	-13%	x	-73%
N#Cc1c(SCC(N)=O)nc(-c2ccccc2)c2c1CCCC2	u	22µM*	-7%	2%	6%
CCN1CC(CCN2CCOCC2)C(c2ccccc2)(c2ccccc2)C1=O (stereo not given)	x	x	x	29%	15%
C=CCn1c(CCNC(=O)c2cccs2)nnc1SCC(=O)Nc1cccc(Cl)c1C	9%	10µM*	-20%	0%[9.22 µM]	-6%
Cc1cc(C(=O)OCC(=O)N2CC(C)OC(C)C2)ccc1[N+](=O)[O-] (stereo not given)	-5%[46 µM]	u	x	11%	7%[10 µM]
O=C(O)CCCN=Cc1c(O)c2ccccc2oc1=O	x	u	x	1%	-71%
Cc1ccc(C(=O)Oc2oc(-c3ccco3)nc2C=Nc2ccc(Cl)cc2)cc1	-9%	u	6.3µM*	7%	-37%
CCCCc1ccc(NC(=S)NCc2cccc(OC)c2)cc1	x	u	x	-5%[9.22 µM]	-54%
N#CC1=C(N)Oc2n[nH]c(-c3ccncc3)c2C1c1ccsc1 (stereo not given)	0%	-20%	22µM*	12%	16%[0.074 µM]
Cc1nc(N2CCOCC2)c2nc(-c3ccccc3)n(CC3CCN(C)CC3)c2n1	x	u	u	x	2%
NNS(=O)(=O)c1ccc(Cc2ncc(C(F)(F)F)cc2Cl)s1	-19%	3.2µM*	-12%	10%	1%
COc1ccc(C(=O)N/N=c2\oc3ccccc3cc2C(=O)NCc2ccccc2)cc1	-2%	11µM*	-5%	-26%	-10%[10 µM]
COc1ccc(NS(=O)(=O)c2cccc(C(=O)NNC(=O)c3cc(C)oc3C)c2)cc1	-5%	-5%	-7%	5%	4%[10 µM]
CC(C)(C)NC(=S)NC(=O)C12CC3CCC(CC(C3)C1)C2	4%	u	0%	u	15%[10 µM]
Cc1ccc(S(=O)(=O)/N=C(/NC(=S)Nc2cccc(C)c2)c2ccccc2)cc1	-3%	13µM*	20µM*	-5%	1%
CN1CCN(c2ccccc2NC(=O)c2ccc(N3CCCCC3)c([N+](=O)[O-])c2)CC1	x	22µM*	x	6%	-18%[10 µM]
Cn1c(=O)c2c(-c3ccncc3)c3c(nc2n(C)c1=O)-c1ccccc1C3=O	x	x	x	x	-17%[10 µM]
O=C(NC(=S)Nc1ccc(S(=O)(=O)Nc2ccccc2)cc1)C1CC1	10%[46 µM]	22µM*	x	-13%	-5%[10 µM]
CCOC(=O)C1=NNC2C(=O)N(C3CCCCC3)C(=O)C12 (stereo not given)	1%	13µM*	-5%	18%	-4%
COc1ccc(CC(=O)NCc2nnc(SCC(=O)c3ccc(OC)cc3)n2C)cc1	x	-9%	x	11%	x
CC(C)CCn1c(=O)c2ccccc2n2c(CN3CCOCC3)nnc12	x	-7%	x	12%	23%
Cc1ccc(S(=O)(=O)/C(C#N)=C/c2c(N3CC(C)OC(C)C3)nc3c(C)cccn3c2=O)cc1 (stereo not given)	0%	u	2.2µM*	0%	1%
Cc1cccc(NC(=S)NNC(=O)c2ccccc2OC(F)F)c1	u	9.5µM*	-11%	u	-23%
COc1ccc(-n2c(CN3CCN(Cc4ccccc4)CC3)nc3ccc([N+](=O)[O-])cc3c2=O)c(OC)c1	x	20µM*	x	-2%	-25%
O=C(O)/C=C\c1cnc[nH]1	x	x	x	x	-6%[1.9 µM]
SMILES	LMNA splice mod	ALDH1A1 block	HPGD inh	HTT aggregate	HTT ATP protect
COc1ccccc1NC(=O)N1CCN(c2cccc(C(F)(F)F)c2)CC1	u	1%	1%	7%	4%
Cc1noc(C)c1CSCC(=O)N1CCN(c2ccc([N+](=O)[O-])cc2)CC1	u	22µM*	-7%	0%[9.22 µM]	2%
O=C1OCCN1CCNCc1cn(-c2ccc(F)cc2)nc1-c1ccccc1Cl	u	u	x	-3%[9.22 µM]	6%[10 µM]
CCNC(=O)C1CCN(S(=O)(=O)c2ccc3c(c2)CCCN3C(C)=O)CC1	15%[46 µM]	x	x	x	x
Cc1cc(C)cc(OC2CCCCC2NS(=O)(=O)c2ccccc2)c1 (stereo not given)	-7%	13µM*	-15%	3%	-9%[10 µM]
CC(C)OC(=O)CSc1nnc(SCc2cccc3ccccc23)s1	8%	u	-14%	-1%[9.22 µM]	-14%
Cc1ccc2c(c1)C(=O)C(=O)N2CC(=O)Nc1ccc(N2CCOCC2)cc1	x	8.9µM*	x	14%[9.22 µM]	15%[10 µM]
O=C(NCc1ccccc1)c1nc[nH]c1C(=O)NCc1ccccc1	2%[46 µM]	2.5µM*	x	-2%[9.22 µM]	0%[10 µM]
